{
  "source": "PubChem BioAssay AID624391",
  "about": "(National Center for Advancing Translational Sciences (NCATS), 2012)",
  "note": "Active and inactive are the calls of the source. Calls follow the shape of the dose curve; as a rule, active = well fitted curve in the direction sought with a large enough effect; inactive = no such curve, though single readings can be large or run the other way.",
  "data": [
    {"target": "Pyruvate kinase PKM (Homo sapiens) (UniProt P14618)", "sequence (P14618 whole entry, looked up, canonical isoform)": "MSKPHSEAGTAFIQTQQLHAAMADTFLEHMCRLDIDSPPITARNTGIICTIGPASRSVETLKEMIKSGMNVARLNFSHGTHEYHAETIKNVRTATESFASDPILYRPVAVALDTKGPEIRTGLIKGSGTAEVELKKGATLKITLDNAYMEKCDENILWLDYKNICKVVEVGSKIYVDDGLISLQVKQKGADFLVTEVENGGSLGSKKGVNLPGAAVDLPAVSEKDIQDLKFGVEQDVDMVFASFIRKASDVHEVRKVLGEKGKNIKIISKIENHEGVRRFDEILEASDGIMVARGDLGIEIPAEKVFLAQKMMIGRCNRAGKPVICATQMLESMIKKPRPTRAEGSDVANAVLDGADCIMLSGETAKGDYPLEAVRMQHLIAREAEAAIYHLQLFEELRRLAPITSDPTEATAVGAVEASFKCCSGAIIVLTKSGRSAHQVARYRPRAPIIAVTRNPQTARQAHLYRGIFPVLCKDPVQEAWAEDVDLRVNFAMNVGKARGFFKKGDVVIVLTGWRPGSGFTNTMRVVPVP", "experiment": "qHTS for Activators of Human Muscle Isoform 2 Pyruvate Kinase: Extended Characterization for Probe 2", "settings": "purified hPK-M2, Kinase-Glo ATP luminescence, 1 h", "procedure": "Human pyruvate kinase muscle 2 (hPK-M2) enzyme was supplied as a highly purified (>95% pure) preparation from Harvard Medical School and assayed for its ability to generate ATP from ADP using phosphoenolpyruvate (PEP) as a substrate. ATP generation was detected in a coupled reaction by luciferase-mediated luminescence, an ATP-dependent process. […] The enzyme was assayed at an intermediate level of activity to screen for both inhibitors and activators. NIH Chemical Genomics Center [NCGC] NIH Molecular Libraries Probe Centers Network [MLPCN] MLPCN Grant: MH085679 Assay Submitter (PI): Matthew G. Vander Heiden, Harvard Medical School\nThree uL of substrate mix (at r.t.) in assay buffer (50 mM Imidazole pH7.2, 50 mM KCl, 7 mM MgCl2, 0.01% Tween 20, 0.05% BSA) was dispensed into white solid bottom 1,536 well microtiter plates so that the final concentrations of substrates in the assay were 0.1 mM ADP and 0.5 mM PEP. 23 nL of compound were delivered by a pin tool and 1 uL of enzyme mix (final concentration of 0.1 nM) in assay buffer (4 degree Celsius) was added. Plates were incubated at room temperature for 1 hour. Two uL of detection mix (Kinase-Glo, Promega; at 4 degree Celsius protected from light) was added and luminescence read by a ViewLux (Perkin Elmer) at 1 second exposure/plate. Data were normalized to the uninhibited (column 3) and AC100 inhibition (no enzyme in column 2). To monitor activation, the first column contained a titration of the activator, NCGC00031955-03 (16-point 1:2 dilutions in duplicate starting at 57 uM) and the first 16 rows of column 4 contained 57 uM of NCGC00031955-03.", "values": [
      {"smiles": "Cc1ccc(NS(=O)(=O)c2ccc3c(c2)CCC(=O)N3)cc1C", "Potency": "163 nM (active)"},
      {"smiles": "O=S(=O)(c1ccc2c(c1)OCCO2)N1CCN(S(=O)(=O)c2c(F)cccc2F)CC1", "Potency": "81.9 nM (active)"},
      {"smiles": "COc1cccc(Cn2ncc3c4sc(S(C)=O)cc4n(C)c3c2=O)c1", "note": "(stereo not drawn)", "Potency": "73 nM (active)"}
    ]}
  ]
}
